Source: PubChem BioAssay (Broad Institute)
Casp6 inh: blocks human caspase-6 cleavage activity. 0.53% of 350,000 active. purified caspase-6, Z-VEID-R110 cleavage fluorescence. inhibition, % at 12.5 µM. P55212;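 active = mean inhibition across replicates at least about 35%, with every replicate also reaching that limit, limit read from the data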
NSD2 HMT inh: inhibitors of human histone methyltransferase NSD2. 0.54% of 310,000 active. AID 743445. inhibition, % at 12.5 µM. NSD2 peptide methylation, AlphaScreen, 120 min. O96028; in the data active = inhibition above about 50%
Target sequence (O96028 whole entry, looked up): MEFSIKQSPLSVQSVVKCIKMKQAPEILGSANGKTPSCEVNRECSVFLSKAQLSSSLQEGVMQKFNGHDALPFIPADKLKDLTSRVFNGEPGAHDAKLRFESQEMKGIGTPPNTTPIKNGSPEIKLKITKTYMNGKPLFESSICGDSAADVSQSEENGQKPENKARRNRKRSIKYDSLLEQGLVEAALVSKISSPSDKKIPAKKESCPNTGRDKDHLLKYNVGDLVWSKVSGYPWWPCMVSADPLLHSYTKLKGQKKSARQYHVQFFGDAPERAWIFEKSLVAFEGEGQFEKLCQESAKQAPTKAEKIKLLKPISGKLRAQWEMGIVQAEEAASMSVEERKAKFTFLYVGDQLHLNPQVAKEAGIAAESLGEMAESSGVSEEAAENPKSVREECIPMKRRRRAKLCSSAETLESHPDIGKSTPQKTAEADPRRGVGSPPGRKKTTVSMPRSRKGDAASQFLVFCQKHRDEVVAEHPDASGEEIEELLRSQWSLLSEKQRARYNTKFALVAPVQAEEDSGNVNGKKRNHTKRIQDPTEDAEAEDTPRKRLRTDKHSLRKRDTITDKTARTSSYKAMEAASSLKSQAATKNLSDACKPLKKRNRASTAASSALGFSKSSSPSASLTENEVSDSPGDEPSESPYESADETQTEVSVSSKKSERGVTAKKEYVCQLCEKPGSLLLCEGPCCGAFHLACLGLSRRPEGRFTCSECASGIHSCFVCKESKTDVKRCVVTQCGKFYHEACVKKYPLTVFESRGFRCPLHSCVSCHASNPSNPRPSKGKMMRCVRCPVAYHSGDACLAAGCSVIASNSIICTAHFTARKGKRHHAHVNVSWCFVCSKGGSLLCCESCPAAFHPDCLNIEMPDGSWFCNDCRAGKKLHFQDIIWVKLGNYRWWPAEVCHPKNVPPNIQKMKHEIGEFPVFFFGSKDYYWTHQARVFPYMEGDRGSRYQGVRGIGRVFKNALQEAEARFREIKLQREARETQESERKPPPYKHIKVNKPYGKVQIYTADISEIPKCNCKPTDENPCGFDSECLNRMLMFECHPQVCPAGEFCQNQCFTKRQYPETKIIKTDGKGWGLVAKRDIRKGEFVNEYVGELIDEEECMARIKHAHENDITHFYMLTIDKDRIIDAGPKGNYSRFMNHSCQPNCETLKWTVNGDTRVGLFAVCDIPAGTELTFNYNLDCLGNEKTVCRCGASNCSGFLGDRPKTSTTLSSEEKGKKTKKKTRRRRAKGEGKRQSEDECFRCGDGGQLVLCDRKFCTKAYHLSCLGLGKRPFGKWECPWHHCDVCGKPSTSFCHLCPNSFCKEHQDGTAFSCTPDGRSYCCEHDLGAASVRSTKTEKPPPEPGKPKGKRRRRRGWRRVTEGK
MLL AF4-AF9 inh: MLL-AF4/AF9 protein interaction inhibition; P42568; AlphaScreen, biotin-AF4 peptide binding to FLAG-AF9; inhibition, % at 10 µM; 0.47% of 350,000 active; AID 651704;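 active = every replicate reaching a set inhibition limit, whatever the replicate mean, cut at about 25% in these data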
RAD52 anneal inh: blocks human RAD52 DNA annealing; 0.46% of 360,000 active; inhibition, % at 18.7 µM; P43351; recombinant RAD52 DNA annealing, FRET fluorescence;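 active = every replicate showing at least 50% inhibition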
miR-122 sensor: miR-122 inhibition in Huh7 cells. Huh7 miR-122 Renilla luciferase sensor, 48 h; neutral wells = 0, positive control = 100. activation (reporter increase), % at 12.5 µM. 0.3% of 340,000 active;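 active = mean replicate activation score at least 90 and every replicate individually at or above 90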;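 note: higher luciferase means less miR-122 activity so hits act as miR-122 inhibitors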
Alpha artifact: interferes with AlphaScreen signal, flagging NSD2 false positives | shares compounds with NSD2 HMT inh | AlphaScreen artifact counterscreen, preloaded methylated H4 peptide | AC35, µM (doses to about 10 µM) | 9.4% of 1,500 active | AID 1053174; call rule not given here
A number is an active result; n = inactive; x = not tested or not shown. Rows were chosen to be rich in hits. Some 1.5% of all compounds tested hit in one or more screens of this group.

SMILES	Casp6 inh	NSD2 HMT inh	MLL AF4-AF9 inh	RAD52 anneal inh	miR-122 sensor	Alpha artifact
COc1ccc(C(=O)Oc2ccc(/C=N/Nc3ccc(Cl)c(C(=O)O)c3)cc2OC)cc1	n	85	n	n	n	n
Cn1ncc(Cl)c1C(=O)Nc1cc(C(F)(F)F)ccc1F	x	127	x	x	n	n
c1coc(-c2nc(-c3ccco3)c(-c3ccco3)nc2-c2ccco2)c1	x	149	x	x	n	n
COCCNc1nc(NCc2ccc(NC(C)=O)cc2)c2sc(-c3ccccc3)cc2n1	n	n	n	n	n	x
C=C[C@]1(C)C=C2CC[C@H]3[C@@](C)(CCC[C@@]3(C)C(=O)O)[C@@H]2CC1	x	x	x	x	n	x
CN(C)CCNc1ncnc2oc(-c3ccccc3)c(-c3ccccc3)c12	n	51	n	n	n	n
Cc1cccc(S(=O)(=O)c2c(N)n(Cc3ccco3)c3nc4ccccc4nc23)c1	x	n	x	x	n	x
Cc1ccccc1-c1ccc2c(c1)O[C@@H](CN(C)CC1CC1)[C@@H](C)CN([C@@H](C)CO)S2(=O)=O	n	x	n	n	n	x
CO[C@@H]1CN(C)C(=O)c2ccc(NC(=O)c3cnccn3)cc2OC[C@H](C)N(C(=O)C2CC2)C[C@@H]1C	n	x	n	n	x	x
CCOC(=O)Cn1nc(-c2ccccc2)nc1-c1ccccc1	x	n	x	x	x	x
O=C(CNCC1CCCCC1)Nc1ccc(N2CCCCC2)cc1	x	n	x	x	x	x
Cc1noc(C)c1S(=O)(=O)Nc1cccc2c1O[C@H](CN(C)C(=O)NC(C)C)[C@H](C)CN([C@@H](C)CO)C2=O	n	x	n	n	n	x
CN(Cc1c(O)ccc2c1oc(=O)c1ccccc12)C1CCCCC1	x	75	x	x	n	n
CCOC(=O)Cn1ncc(-c2ccccc2)c1N	x	128	x	x	n	n
Cc1[nH]n(-c2ccccc2)c(=O)c1C(C[N+](=O)[O-])c1ccc(Cl)cc1 (configuration not stated)	x	100.1	x	x	n	n
O=C1C=CC(=O)c2c(O)c(N3CCN(CCOCCO)CC3)c(Br)c(O)c21	97	81	n	n	x	n
CCN1CCN(c2ccc(S(=O)(=O)N3CCCCC3)cc2NC(=O)/C=C/c2ccc([N+](=O)[O-])cc2)CC1	n	n	n	n	n	x
C[C@H]1CN([C@@H](C)CO)C(=O)c2cc(-c3ccc(C#N)cc3)cnc2O[C@@H]1CN(C)C(=O)Nc1ccc(C(F)(F)F)cc1	n	x	n	n	n	x
CC(C)(C)c1cc[n+](C2=C([O-])c3ccccc3C(=O)/C2=N\S(=O)(=O)c2ccccc2)cc1	n	63	n	n	n	n
O=C1C(=Cc2ccco2)CCC1=Cc1ccco1	88	141	n	n	n	n
O=C(C[C@H]1C=C[C@H](NC(=O)C2CCOCC2)[C@@H](CO)O1)NCc1ccccc1Cl	n	x	n	n	x	x
COc1ccc(C(c2c(C)[nH]n(-c3ccccc3)c2=O)c2c(C)[nH]n(-c3ccccc3)c2=O)cc1OC	x	97.5	x	x	n	n
Cc1ccc(Nc2nc(-c3ccc(O)c(O)c3)cs2)nc1	n	88	42	n	x	n
CCCc1cc(=O)[nH]c(SCc2cc(=O)oc3cc(C)c(C(C)C)cc23)n1	n	78	n	n	x	n
COc1cc(/C=C/C(=O)OCC(=O)NC(=O)NC(C)(C)C)ccc1O	n	n	n	n	n	x
SMILES	Casp6 inh	NSD2 HMT inh	MLL AF4-AF9 inh	RAD52 anneal inh	miR-122 sensor	Alpha artifact
Cc1noc(C)c1S(=O)(=O)Nc1ccc2c(c1)CC(=O)N([C@@H](C)CO)C[C@H](C)[C@@H](CN(C)Cc1ccc(C(=O)Nc3ccccc3N)cc1)O2	n	x	n	n	x	x
COc1ccc(/C=C/C(=O)OCC(=O)NCC2CCCO2)cc1 (configuration not stated)	n	54	n	n	x	n
Cc1[nH][nH]c(=O)c1C(c1ccc(-c2ccc(Cl)c(C(=O)O)c2)o1)c1c(C)[nH][nH]c1=O	x	131	n	n	n	n
CN1CCN(C(=O)C[C@H]2CC[C@@H]3[C@H](COC[C@H](O)CN3Cc3cccc(F)c3)O2)CC1	x	x	x	x	n	x
COCC(=O)N1CC2(CCN(Cc3cncnc3)CC2)c2c(n(C)c3cc(OC)ccc23)[C@H]1CO	x	x	n	x	x	x
COc1cc2c(cc1OC)CN(C(=O)[C@@H]1[C@H]3C(=O)O[C@H](c4ccccc4)[C@H](c4ccccc4)N3[C@H](c3ccc(OCCO)cc3)[C@@]13C(=O)Nc1ccc(C#CCNC(N)=O)cc13)CC2	n	x	n	n	x	x
O=C(C1CC1)N1CC2(C1)[C@H](c1ccccc1)[C@H](CO)N2CC1CCCC1	n	x	n	n	x	x
O=C(c1ccco1)N(CCCN1CCOCC1)c1nc(-c2ccc(Cl)cc2)cs1	x	x	x	x	n	x
COc1cccc(S(=O)(=O)Nc2ccc3c(c2)[C@@H]2C[C@H](CC(=O)O)O[C@H](CO)[C@@H]2O3)c1	n	x	n	n	x	x
CN(C)CCCN1C(=O)c2cccc3c([N+](=O)[O-])ccc(c23)C1=O	x	71	x	x	x	n
CNCCCCOc1ccccc1-c1ccccc1	n	64	n	n	n	n
O=S(=O)(Nc1ccc2c3c(cccc13)CC2)c1ccccc1	n	n	n	n	n	x
COc1ccc(Nc2cc(C(=O)NCCCN3CCOCC3)c3ccccc3n2)cc1OC	x	n	x	x	n	x
O=S(=O)(c1ccc(-c2nnco2)cc1)N1CCCCC1	n	92.5	n	n	n	n
Cc1c(NC(=O)CN2C(=O)C(=O)c3ccccc32)c(=O)n(-c2ccccc2)n1C	n	56	n	n	x	n
COc1ccc(S(=O)(=O)Nc2ccc3c(c2)C(=O)N([C@H](C)CO)C[C@@H](C)[C@@H](CN(C)C(=O)NC2CCCCC2)O3)cc1	n	x	n	n	n	x
O=C1C=CC(=O)c2c(O)c(N3CCN(CCO)CC3)c(Cl)c(O)c21	93	103	n	n	n	n
Cc1cc2ccccn2c1C(=O)c1ccc([N+](=O)[O-])o1	n	61	n	n	n	n
O=C(O)c1ccc(-n2cccc2/C=N\NC(=O)c2cc3cc(Br)ccc3o2)cc1	63.9	57.7	n	n	n	n
